# 12-LOX inh – Primary qHTS assay for inhibitors of human arachidonate 12S-lipoxygenase (ALOX12): Round 2 | Polyunsaturated fatty acid lipoxygenase ALOX12 (Homo sapiens), P18054 | purified 12hLO, xylenol orange hydroperoxide absorbance | Potency, µM (titrated, usually from 108 µM), for the others: at the top dose activity change, negative = inhibition, hits mostly inhibitors | hit rate 1.1% among 580,000 | AID 1671190, 2021; note: potency is the fitted concentration of half-maximal effect; % is set by controls: 0 for no effect and ±100 for the full control effect
#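 Purified human 12hLO at 150 nM in 25 mM Hepes, 0.01% Triton X-100, pH 7.0, preincubated 15 min at room temperature with compound. Reaction started with 40 uM arachidonic acid, 30 min at room temperature. Hydroperoxide measured by Fe-xylenol orange, 573/405 nm absorbance ratio.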
# POLB inh – qHTS Assay for Inhibitors of DNA Polymerase Beta; Potency, µM (top dose mostly 114 µM), for inactives: at the top dose activity change, negative = inhibition, actives largely listed as inhibitors; hit rate 1.3% among 340,000; Pol beta primer extension/strand displacement, fluorescence kinetic; note: potency is the fitted concentration of half-maximal effect; % is set by controls: 0 for no effect and ±100 for the full control effect
#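 Pol beta (10 nM) and compounds were preincubated 15 min at room temperature, then 50 nM substrate (final) started primer extension/strand displacement. Reads were taken at 0 and 10 min; concentration-response data were fitted to a four-parameter Hill equation.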
# POLH inh – qHTS for Inhibitors of Polymerase Eta | Potency, µM (highest dose often 114 µM), for inactives: top-dose activity change, negative = inhibition, usual class: inhibitors | AID 588591, 2011 | hit rate 1.2% among 390,000 | recombinant Pol eta, fluorescent DNA replication assay; note: potency is the fitted concentration of half-maximal effect; % is set by controls: 0 for no effect and ±100 for the full control effect
# Target sequence (Q9Y253 whole entry, looked up): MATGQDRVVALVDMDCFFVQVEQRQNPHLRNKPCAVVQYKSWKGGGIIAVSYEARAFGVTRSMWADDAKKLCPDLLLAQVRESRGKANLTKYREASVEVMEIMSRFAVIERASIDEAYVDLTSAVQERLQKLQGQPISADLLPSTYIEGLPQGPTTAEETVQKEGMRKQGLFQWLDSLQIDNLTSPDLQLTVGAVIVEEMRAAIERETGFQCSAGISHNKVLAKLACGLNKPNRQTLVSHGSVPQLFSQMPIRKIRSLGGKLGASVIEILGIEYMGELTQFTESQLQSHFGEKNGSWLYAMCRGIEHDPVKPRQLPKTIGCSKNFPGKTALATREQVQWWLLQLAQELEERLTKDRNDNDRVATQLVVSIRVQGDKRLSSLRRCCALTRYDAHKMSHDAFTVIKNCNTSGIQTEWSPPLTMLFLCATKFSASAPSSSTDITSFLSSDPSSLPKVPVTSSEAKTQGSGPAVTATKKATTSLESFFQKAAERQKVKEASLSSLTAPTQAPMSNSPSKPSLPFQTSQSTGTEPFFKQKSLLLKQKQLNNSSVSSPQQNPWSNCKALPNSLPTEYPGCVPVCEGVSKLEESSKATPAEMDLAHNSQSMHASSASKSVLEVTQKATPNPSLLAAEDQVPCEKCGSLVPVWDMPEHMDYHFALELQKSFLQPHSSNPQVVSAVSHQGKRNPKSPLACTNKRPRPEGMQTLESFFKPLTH
#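 Fluorescent replication assay: 50 nM final substrate added after a 15 min room-temperature compound preincubation with 10 nM enzyme. Signal taken at 0 min and again at 10 min.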
# PI5P4K alpha inh – qHTS for Inhibitors of phosphatidylinositol 5-phosphate 4-kinase (PI5P4K); PI5P4Kalpha enzyme, ADP-Glo luminescence, 60 min; hits give low values; AID 652105, 2013; hit rate 1.2% among 330,000; Phosphatidylinositol 5-phosphate 4-kinase type-2 alpha (Homo sapiens), P48426; max response, %; active = max response of -50% or lower; inconclusive = between -30% and -50%; inactive = -30% or higher; note: value at the top dose of about 77 µM; % is set by controls: 0 for no effect and ±100 for the full control effect
#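 Reactions run in 0.038 M HEPES pH 7.4, 0.28 mM EGTA, 0.1% CHAPS and 5% DMSO, with PI5P4Kalpha, substrate, compound and 5 microM ATP final, one hour at room temperature. Readout is ADP-Glo luminescence.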
# POLI inh – qHTS for Inhibitors of Polymerase Iota. Pol iota fluorescent replication assay, 10 min. hit rate 1% among 390,000. Potency, µM (series often up to 115 µM), inactives show at the top dose activity, negative = inhibition, usual class: inhibitors. AID 588590, 2011; note: potency is the fitted concentration of half-maximal effect
#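 Pol iota at 10 nM preincubated 15 min with compounds at room temperature; reaction started with fluorescent substrate, 50 nM final. Fluorescence read kinetically at 0 and 10 min; buffer-only wells as negative control.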
# POLK inh – qHTS for Inhibitors of Polymerase Kappa; hit rate 0.53% among 400,000; DNA polymerase kappa (Homo sapiens), Q9UBT6; AID 588579, 2011; purified Pol kappa, fluorescent DNA synthesis assay, 10 min; Potency, µM (titrated, usually from 107 µM), for the others: at the highest dose activity, negative = inhibition, usual class: inhibitors; note: potency is the fitted concentration of half-maximal effect; % is set by controls: 0 for no effect and ±100 for the full control effect
#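 Enzyme at 10 nM met test compounds for 15 min at room temperature. Substrate addition (50 nM final) began the reaction, which was monitored by fluorescence at 0 and 10 min.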
# * marks the source's active call; other numbers are inactive results; ? = inconclusive; · = no result given; ! = not active in a repeat; [ ] = another dose, or the depositor's remark. Most compounds without a hit are left out; they make up all but 2.9% or so of the library. Unless noted, calls come from the whole dose curve; as a rule, active = well fitted inhibition curve with a large enough effect; inconclusive = small, poorly fitted or top-dose-only effect, or another doubt; inactive = no such curve, though single readings can be large or run the other way.
SMILES,12-LOX inh,POLB inh,POLH inh,PI5P4K alpha inh,POLI inh,POLK inh
O=C(O)CNS(=O)(=O)c1ccc(C(=O)/C=C/c2ccccc2Cl)cc1,53%,·,·,·,·,·
COc1ccc(/C=C2\SC(=S)N(CCC(=O)Nc3ccc(O)cc3)C2=O)cc1,-6%,2%,-7%,-6,92%,-5%
Cc1ccc(C)c(-n2c(N)c(C#N)c3nc4ccccc4nc32)c1,-30%,3%,-3%,·,25µM*,-28%
OCC1CN(C2CCC2)CC12CCN(Cc1ccc(F)cc1)CC2 (configuration not stated),79%,·,·,·,·,·
COC(=O)C(c1ccc(Br)cc1)(c1cn(C)c2ccccc12)C(Nc1ccccc1)c1ccccc1 (configuration not stated),-23%,·,·,·,·,·
O=C(CSc1nnc(SCC(=O)c2ccco2)s1)c1ccco1,?,32µM*,16µM*,-62*,?,?
Cc1cc2nc(-c3cccnc3SCC(=O)NCc3ccco3)[nH]c2cc1C,?,50µM*,-19%,·,7%,-3%
Cc1ccc(-c2cc(C(=O)N3CCN(C(=O)C4CC4)CC3)c3ccccc3n2)o1,22µM*,·,·,·,·,·
CCN(CC)C(=O)CC(c1ccc(OC)cc1)c1c(OC)cc(OC)c2c(-c3ccccc3)cc(=O)oc12 (configuration not stated),·,·,·,·,?,79µM*
CCC(C)NC(=O)COC(=O)c1nn(-c2ccccc2)c(=O)c2ccccc12 (configuration not stated),-16%,·,·,·,·,·
CC(C)Nc1nc(NC(N)=S)nc(NC(C)(C)C)n1,45µM*,2%,-7%,-12,41%,-8%
CC(=O)c1cnc2c(C(=O)O)cnn2c1C,-19%,6%,-9%,·,1%,-5%
CCN(CC)C(=O)C[C@@H]1CCNC[C@@H]1Cc1cc(CC2CCCCC2)on1,-14%[176 µM],·,·,·,·,·
CN(C)C(=O)CCc1nc2sc3c(c2c(=O)[nH]1)CCCC3,-15%,-1%,-15%,4,-7%,-5%
Cc1csc2nc(COC(=O)c3ccc(NC(=O)c4ccc(C(C)(C)C)cc4)cc3)cc(=O)n12,-2%,·,·,·,·,·
COc1ccc2cc(CNc3ccc(C)cc3)c(=O)n(CC(=O)Nc3ccc(C)cc3C)c2c1,7.9µM*,·,·,·,·,·
COCC(=O)O[C@]1(CCN(C)CCCc2nc3ccccc3[nH]2)CCc2cc(F)ccc2[C@@H]1C(C)C,11µM*!,10%[57.1 µM],-5%[57.1 µM],-4,-1%[58.9 µM],-21%[60.1 µM]
N[C@@H]1CC[C@H](C(=O)N2CCC(Oc3cccc(C(F)(F)F)c3)CC2)C1,39%,·,·,·,·,·
O=C(/C=C\NCC(=O)c1ccccc1)c1ccc2ccccc2c1,35µM*,-1%[57.1 µM],-15%,?,-11%,-7%
CC(OC(=O)C1CCN(S(=O)(=O)c2ccc(C(C)(C)C)cc2)CC1)C(=O)N1CCOCC1 (configuration not stated),45µM*!,·,-22%,2,5%,-9%
CCOC(=O)O[C@H](C)OC(=O)C1N2C(=O)[C@H](NC(=O)[C@H](N)c3ccccc3)C2SC1(C)C (some centres not stated),0%,·,·,·,·,·
COc1ccc2[nH]c3c(c2c1)CCNC31CCN(C(=O)c2cccnc2C)CC1,48%,·,·,·,·,·
CCOc1ccc(C(=O)N2CCC3(CC2)NC(=O)N(Cc2ccc(F)cc2)C3=O)cc1,-6%,·,·,·,·,·
CCNS(=O)(=O)c1ccc(C)c(C(=O)NCc2coc(-c3cccs3)n2)c1,-8%,·,·,·,·,·
O=C(COC(=O)c1ccc([N+](=O)[O-])s1)NC(c1ccccc1)c1ccccc1,-12%,?,-17%,0,91%,-18%
SMILES,12-LOX inh,POLB inh,POLH inh,PI5P4K alpha inh,POLI inh,POLK inh
N#Cc1ccc2c(c1)C[C@]1(CCCCN3C(=O)c4ccccc4C3=O)Oc3cc(-c4ccccc4)oc(=O)c3[C@H]2O1,·,-28%[22.9 µM],·,·,·,·
CCN(CC)S(=O)(=O)c1cccc(C(=O)N/N=C/c2cc(OC)c(O)c(OC)c2)c1,-12%,12%,-23%,-10,-7%,-8%
COc1ccccc1-c1cc(-c2ccc(=O)[nH]c2)c2cncn2c1,22µM*,·,·,·,·,·
C[C@@H]1CN([C@H](C)CO)C(=O)CCCn2nncc2CO[C@@H]1CN(C)S(=O)(=O)c1ccc2c(c1)OCCCO2,-36%,·,-6%,-2,·,·
O=C1OCC(CO)(CO)N=C1NNc1cc(Cl)ccc1Cl,?,10%,-6%,·,11%,-2%
Cn1c(-c2sc3ccccc3c2Cl)n[nH]c1=S,14µM*,17%,-2%,-22,3%,-13%
O=C(NNS(=O)(=O)c1ccccc1)c1cc2cc3ccccc3nc2s1,?,?,-5%,-9,1%,-11%
COc1cc(C=C2C(=O)c3ccccc3C2=O)cc(OC)c1OC,?,0%,-2%,4,89µM*,-11%
CC(C)(C)c1ccc(C2C(C(=O)c3ccco3)=C(O)C(=O)N2CC2CCCO2)cc1 (configuration not stated),22µM*,42%,-23%,2,9%,1%
COc1ccccc1/C=C/c1nc(C#N)c(N2CCN(Cc3ccccc3)CC2)o1,-8%,·,·,·,·,·
C=CCn1c(CSCc2ccc(Cl)cc2Cl)nnc1SCC(=O)Nc1ccc(C(=O)O)cc1,0%,0%,-2%,-74*,?,-3%
CCCCCCCC/C=C\CCCCCCCC(=O)NCc1ccc(O)c(OC)c1,0%,·,·,·,·,?
C/C(=N/Nc1ccc(F)cc1F)c1ccccc1Br,50µM*,·,·,·,·,·
Cc1c(OCC(=O)N[C@H](C(=O)O)c2ccccc2)ccc2c3c(c(=O)oc12)CCCC3,?,?,56µM*,-10,?,?
Cc1cccc(C(=O)NC2C(=O)NNC2c2ccc(Cl)cc2)c1 (configuration not stated),14µM*,28%,-12%,3,76%,-7%
CCC(Sc1nc2ccsc2c(=O)n1CCC(=O)O)C(=O)Nc1ccc(Cl)cc1 (configuration not stated),-18%,·,-14%,4,·,·
Cc1cc2oc3ccc(NCCCn4ccnc4)cc3c(=O)c2cc1C,1%,·,56µM*,4,22µM*,-41%
O=C(/C=C/c1ccco1)N(Cc1cccs1)Cc1cccs1,8.9µM*,·,·,·,·,·
COc1ccc(C2C=C(c3cccc(OC)c3)Nc3c(C(=O)Nc4ccccc4)cnn32)cc1 (configuration not stated),8%,0%,-16%,·,9%,-20%
CC1CC(C)CN(C(=O)c2cccc(S(=O)(=O)Nc3cc(C(F)(F)F)ccc3Cl)c2)C1 (configuration not stated),-9%,56µM*,-28%,8,14%,-21%

# Compound activity as filed in PubChem BioAssay.
